Hit rate of the full screen: of about 340,000 compounds, about 1,000 (0.29%) were called active. A selection follows. Entries with a potency or affinity are not part of this list. Values without a mark were called inactive. Cut-off read from the data, not from the text of the source: inconclusive = inhibition above about 27% without an active follow-up result; inactive = below that.

As usually defined, the inhibition is the relative decrease from the control value, in per cent.

This test can be described thus: NS1A inhibition, H1N1 influenza, cell based functional assay (AID 504329). The settings on record: percent inhibition, at 12.5 µM, active compounds read high.
As to `CN1CC(C(=O)c2ccc(Cl)cc2)C(c2ccccc2)C1` (configuration not stated), the inhibition is -3.51%.

For `COc1ccc(C(=O)C2CN(C)CC2c2ccc(Cl)cc2)cc1` (configuration not stated), the inhibition was -2.24%.

For `O=[N+]([O-])c1ccc2nc(N3CCCC3)sc2c1`, the inhibition was -13.2%.

Take `COc1cc(Cl)c(C)cc1N1C(=O)CN(Cc2ccccc2)C1=S`: the inhibition was -3.41%.

Regarding `Cc1ccc(S(=O)(=O)N2CC(O)C[C@H]2C(=O)OCC(=O)N2CCN(c3ccc(F)cc3)CC2)cc1C` (some centres not stated), the inhibition was -4.2%.

With `O=C(COc1cc(F)ccc1[N+](=O)[O-])Nc1ccc(N2CCOCC2)cc1`, the inhibition is 6.79%.

Turning to `Cc1ccc(S(=O)(=O)N2CC(O)C[C@H]2C(=O)OCC(=O)Nc2ccc(N3CCOCC3)cc2)cc1C` (some centres not stated), the inhibition is -8.01%.

As to `COc1ccc(NC(=O)CNCCC2=CCCCC2)cc1`, the inhibition is -5.53%.

With `CN1CCN(c2ccc(NC(=O)COc3ccccc3[N+](=O)[O-])cc2)CC1`, the inhibition is 0.13%.

As for `O=C(CNCCC1=CCCCC1)Nc1ccccc1N1CCCCCC1`, the inhibition was -4.99%.

Take `NS(=O)(=O)c1ccc(NC(=O)COC(=O)C2CCCCC2)cc1`: the inhibition was -11.2%.

As for `CC(=O)Nc1ccc(NC(=O)COC(=O)C2CCCCC2)cc1`, the inhibition was -9.9%.

In the case of `COCc1cc(=O)[nH]c(SCC(=O)N2CCOCC2)n1`, the inhibition is -7.79%.

For the compound `CC(=O)NC(CC(=O)OCC(=O)N1CCN(S(=O)(=O)c2ccc(Cl)cc2)CC1)c1ccccc1` (configuration not stated), the inhibition is -16.1%.

Consider `COCCN(C(=O)CSc1nnc(-c2ccncc2)n1C)c1c(N)n(CC(C)C)c(=O)[nH]c1=O`, for which the inhibition is -15.9%.

For the compound `CCSc1oc(-c2ccco2)nc1S(=O)(=O)c1ccc(F)cc1`, the inhibition was 5.79%.

Consider `c1ccc(COc2ccccc2CNC2CCCC2)cc1`, for which the inhibition is 0.14%.

Consider `O=C(/C=C/c1ccc(Cl)cc1)NCCCN1CCOCC1`, for which the inhibition is -7.22%.

For the compound `CCC(Sc1nc2cc(OC)c(OC)cc2c(=O)n1CCc1ccc(OC)c(OC)c1)C(=O)NCCOC` (configuration not stated), the inhibition was 7.7%.

On to `COc1ccc(Cn2c(CCC(=O)NCc3ccco3)nc3cccnc32)cc1`, for which the inhibition is 0.67%.

In the case of `CCc1nnc(NC(=O)c2cc(-c3ccncc3)nc3ccccc23)s1`, the inhibition was -12.1%.

For the compound `Cc1ccc(N(C(=O)c2csnn2)C(C(=O)NC(C)(C)C)c2cccnc2)cc1` (configuration not stated), the inhibition was -8.33%.

Consider `CC1CN(c2ccc([N+](=O)[O-])c(NCCOc3ccccc3)c2)CCN1` (configuration not stated), for which the inhibition was 4.39%.

`CC1CN(c2ccc([N+](=O)[O-])c(NCCOc3ccc(Cl)cc3)c2)CC(C)N1` (configuration not stated): the inhibition is 20.5%.

For the compound `COCCN1C(=O)N[C@@H](CCc2ccccc2)[C@@H](C(=O)OC)[C@H]1C`, the inhibition was -8.6%.

Consider `COc1ccccc1NC(=O)CSc1nnc(CNC(=O)c2cccs2)o1`, for which the inhibition is -6.38%.

Turning to `O=C(Cn1cnc(S(=O)(=O)N2CCCCC2)c1)Nc1ccc(OC(F)(F)F)cc1`, the inhibition is 2.65%.

Regarding `O=S(=O)(Nc1ccc2c(c1)OCCO2)c1c(F)cccc1F`, the inhibition is -2%.

Turning to `CNc1nc(Cl)nc(Nc2ccccc2)n1`, the inhibition was 6.99%.

With `NNc1nc(Nc2ccccc2)nc(Nc2ccccc2)n1`, the inhibition was -2.5%.

For the compound `O=C(CCS(=O)CCC(=O)NCc1ccccc1)NCc1ccccc1`, the inhibition was -7.22%.

For the compound `CCN1C(=O)/C(=C/C=C2/Sc3ccccc3N2CCO)SC1=S`, the inhibition is 8.17%.

Consider `CCN1C(=O)/C(=C/C=C2\C=CN(CC)c3ccccc32)SC1=S`, for which the inhibition is 21%.

`CC(=O)c1ccc(N2CCN(C(=O)Cc3n[nH]c(=O)c4ccccc34)CC2)cc1`: the inhibition is 2.74%.

As to `COc1cccc(CN(C)C(=O)c2cccc(OCc3ccccc3)c2)c1`, the inhibition was 5.5%.

Consider `Cc1cc(OC(C)C(=O)NCCN2CCOCC2)c2c(C)c(C)c(=O)oc2c1` (configuration not stated), for which the inhibition is 2.99%.

As for `CC(=O)/C(N=Nc1c(C)n(C)n(-c2ccccc2)c1=O)=C(\C)O`, the inhibition was 1.66%.

On to `Cc1c(N=N/C(C(=O)Nc2ccccc2)=C(/O)c2ccccc2)c(=O)n(-c2ccccc2)n1C`, for which the inhibition is 12.5%.

For `COC(=O)/C(N=Nc1c(C)n(C)n(-c2ccccc2)c1=O)=C(\C)O`, the inhibition is 8.11%.

On to `CCOC(=O)/C(N=Nc1c(C)n(C)n(-c2ccccc2)c1=O)=C(/O)c1ccccc1`, for which the inhibition was 3.43%.

Consider `CCOC(=O)CC(NC(=O)c1cc2cccc(OC)c2oc1=O)c1ccc(OC)cc1` (configuration not stated), for which the inhibition was -20.4%.

`COc1ccc(-n2c(=O)c3ccccc3n(CC(=O)NC3CCCCC3)c2=O)cc1OC`: the inhibition was 10.9%.

Regarding `O=S(=O)(c1ccc(Cl)cc1)N1CCCC1c1cccnc1` (configuration not stated), the inhibition was -6.92%.

Take `COc1ccc(CNC(=O)C(OC(=O)c2ccco2)c2ccccc2F)cc1` (configuration not stated): the inhibition is 4.89%.

In the case of `COc1cc(C(=O)NCc2nnc(SCC(=O)N3CCCCCC3)o2)cc(OC)c1OC`, the inhibition was 0.67%.

Take `CC[C@@]1(C(=O)OC)N[C@H](CN(C)S(=O)(=O)c2ccc(C(C)(C)C)cc2)[C@@H]2C(=O)N(Cc3ccccc3)C(=O)[C@@H]21`: the inhibition is -9.1%.

For the compound `Cc1ccc(Nc2nc(N)nc(-c3oc4ccccc4c3C)n2)cc1`, the inhibition is -6.47%.

With `O=C(NCc1ccccn1)C(=O)N/N=C/c1ccc2c(c1)OCO2`, the inhibition was -4.91%.

Take `COc1cc(/C=N/NC(=O)C(=O)Nc2ccccn2)ccc1O`: the inhibition was -6.98%.

In the case of `O=C(Nc1ccccn1)C(=O)Nc1ccccn1`, the inhibition is -1.25%.

As to `Cc1cc(/C=N/NC(=O)C(=O)NCc2ccccn2)c(C)n1-c1ccccc1`, the inhibition is -2.44%.

Turning to `COc1ccc(-c2c(C)nc3c(-c4ccc(F)cc4)cnn3c2N)cc1`, the inhibition was -14.5%.

With `COc1cc(C(=O)NC2=NCCS2)ccc1OCc1c(C)noc1C`, the inhibition is -1.34%.

Take `O=C(CNC(=O)c1cccc(N2C(=O)c3ccccc3C2=O)c1)Nc1ccc(F)c(F)c1`: the inhibition is -11.5%.

Regarding `COc1cc(Br)cc(CN2CCN(c3ncccn3)CC2)c1O`, the inhibition was -10.6%.

Regarding `COc1cc(Br)cc(CN2CCN(C)CC2)c1O`, the inhibition is 2.34%.

For `Cc1c(O)c(CN2CCCC2)cc2c1oc(=O)c1ccccc12`, the inhibition was -0.95%.

In the case of `COc1cccc(C(=O)Oc2c(CN3CCOCC3)cc(Cl)c3cccnc23)c1`, the inhibition is 4.96%.

Regarding `Cc1ccc2c(c1)N(CCC(=O)NC1CC1)C(=O)C(C)O2` (configuration not stated), the inhibition was -4.26%.

With `COC(=O)c1cc(NC(=S)Nc2cc(Cl)cc(Cl)c2)cc(C(=O)OC)c1`, the inhibition is -5.67%.

`CN(Cc1ccc(F)cc1)C(=O)c1ccc(NC(=O)CC2SC(N3CCCC3)=NC2=O)cc1` (configuration not stated): the inhibition is 9.52%.

With `Cc1ccc(OCc2nnc(SCC(=O)Nc3ncc(C)s3)o2)cc1`, the inhibition is -2.25%.

As to `CCCC(=O)Nc1ccc(NC(=O)c2cccs2)cn1`, the inhibition is 20.7%.

In the case of `CN(C)c1ccc(CN(C)C2CCCCC2)cc1`, the inhibition was -7.34%.

Regarding `CN(C)c1ccc(CCc2ccc(N)cc2)cc1`, the inhibition is 14.3%.

For `NC(N)=N/N=C/c1ccc(N(c2ccccc2)c2ccccc2)cc1`, the inhibition was -36.1%.

In the case of `CCN(Cc1ccccc1)c1ccccc1`, the inhibition was -3.09%.

Regarding `Cc1ccc(C)c(NC(=S)N(CCN(C)C)C(C)c2ccccn2)c1` (configuration not stated), the inhibition is 4.89%.

For `Cc1cccc(C)c1NC(=S)N(CCN(C)C)C(C)c1ccccn1` (configuration not stated), the inhibition is 10.7%.

As for `Cc1cc(=O)[nH]c(SCC(=O)Nc2ccc(C)c(S(=O)(=O)N3CCCCC3)c2)n1`, the inhibition is 14%.

On to `O=C(CNC(=O)c1ccco1)Nc1ccc2c(c1)OCCO2`, for which the inhibition was 5.25%.

In the case of `COc1ccc(/C=C/C(=O)NC(=S)NNC(=O)c2c(-c3ccccc3)noc2C)cc1`, the inhibition was -5.37%.

As for `Cc1[nH]c(=S)[nH]c(=O)c1CCOc1ccccc1`, the inhibition is 21.1%.

Turning to `O=C(N/N=C/c1cc(Cl)cc([N+](=O)[O-])c1O)c1cccc(S(=O)(=O)N2CCOCC2)c1`, the inhibition is 13%.

As for `NNC(=S)Nc1ccc(S(=O)(=O)N2CCOCC2)cc1`, the inhibition was -2.99%.

In the case of `O=S(=O)(c1ccc(NC(=S)Nc2ccccc2)cc1)N1CCOCC1`, the inhibition was 1.71%.

Regarding `O=S(=O)(c1ccc(NC(=S)N/N=C/c2ccc(O)c(O)c2)cc1)N1CCOCC1`, the inhibition is 7.64%.

As for `Cc1sc2ncnc(OCC(=O)NC(C)C(C)C)c2c1C` (configuration not stated), the inhibition was 11.9%.

Take `N/C(=N\[N+](=O)[O-])N1CCN(C(=O)OC2CCCC2)CC1`: the inhibition was 0.06%.

For the compound `CCN(CC(=O)Nc1c(F)cccc1F)C(=O)CCNC(=O)c1ccc([N+](=O)[O-])cc1`, the inhibition was -2.66%.

As to `Cc1ccc2oc(-c3ccccc3C(=O)O)cc(=O)c2c1`, the inhibition is 1.72%.

Turning to `O=C(O)c1cccc(-c2ccccc2)c1O`, the inhibition is -26.6%.

Turning to `CN1CCN(C(=O)Nc2ccc([N+](=O)[O-])cc2)CC1`, the inhibition was 15.5%.

As for `O=C(CN1C(=O)C2C3C=CC(C3)C2C1=O)OCC(=O)c1ccc(Br)cc1` (configuration not stated), the inhibition was 4.57%.

Take `COc1ccc(C(=O)COC(=O)Cn2nnc3ccccc32)cc1Br`: the inhibition is 18.7%.

For the compound `O=C1CN(CC(=O)N2CCCCC2)c2ccccc2O1`, the inhibition is 16%.

For `O=C(CN1C(=O)c2ccccc2C1=O)OCC(=O)c1ccccc1`, the inhibition was -5.68%.

As to `O=C(Cn1[nH]c(=O)c2ccccc2c1=O)OCC(=O)c1ccc(Br)cc1`, the inhibition was 5.91%.

For `COc1ccc(C(=O)COC(=O)C2CC3CCCC(C2)C3=O)cc1Br` (configuration not stated), the inhibition is -3.01%.

Take `CCC1Oc2ccccc2N(CC(=O)NCc2ccco2)C1=O` (configuration not stated): the inhibition was -8.15%.

Regarding `O=C(CN1CCOc2ccccc21)NCc1ccco1`, the inhibition is -0.84%.

For the compound `Cc1c(C)c2ccc(OCC(=O)N3CCN(c4ccccc4)CC3)cc2oc1=O`, the inhibition is 4.8%.

The values above are taken from PubChem BioAssay AID504329 (Southern Research Specialized Biocontainment Screening …, 2011).
